# In ChEMBL document CHEMBL1157539, “Thousands of chemical starting points for antimalarial lead identification” (Nature, 2010):
# Experiments:
# Assay type in all cases: functional
# [1] = system: Plasmodium falciparum; assay: GSK_TCMDC: Inhibition of Plasmodium falciparum 3D7 in whole red blood cells, using parasite LDH activity as an index of growth. Test compounds present at 2uM
# [2] = system: Plasmodium falciparum; assay: GSK_TCMDC: Inhibition of Plasmodium falciparum Dd2 in whole red blood cells, using parasite LDH activity as an index of growth. Test compounds present at 2uM
# [3] = system: HepG2; assay: GSK_TCMDC: Percent inhibition of human HepG2 cell line. Test compounds present at 10uM.
compound,measurement,setting,value
CNc1ccc(CNCc2ccc(-c3ccc(-c4nc5cccc(C)c5[nH]4)cc3)cc2)cc1.O=C(O)C(F)(F)F,Inhibition,[1],100%
same,Inhibition,[2],92%
same,Inhibition,[3],35%
CCn1ccc2c(N3CCCS3(=O)=O)cc(C(=O)N[C@@H](Cc3ccccc3)[C@H](O)CNC(C)(C)CCCC(C)C)cc21,Inhibition,[1],97%
same,Inhibition,[2],98%
same,Inhibition,[3],8%
O=C(O)C(F)(F)F.O=S(=O)(NCCN1CCCC1)c1ccc(-c2cccc(CNC3Cc4ccccc4C3)c2)s1,Inhibition,[1],98%
same,Inhibition,[2],69%
same,Inhibition,[3],57%
COc1cccc(-c2nn(C)c3sc(C(=O)NCCN(C)Cc4ccccc4)cc23)c1,Inhibition,[1],92%
same,Inhibition,[2],26%
same,Inhibition,[3],21%
CC(C)C1C(=O)N(S(C)(=O)=O)C2CCN(C(=O)c3ccc(CN4CCCCC4)c([N+](=O)[O-])c3)C12.Cl (centres undefined),Inhibition,[1],100%
same,Inhibition,[2],100%
same,Inhibition,[3],10%
Cc1ccc2c(=NN=Cc3ccc(Cl)cc3)cc(C)[nH]c2c1,Inhibition,[1],100%
same,Inhibition,[2],34%
same,Inhibition,[3],0%
COc1ccc2nccc([C@@H](O)CN3CCC(NC(=O)C(c4ccccc4C)N4CCC(Cc5ccccc5)CC4)CC3)c2c1 (some centres undefined),Inhibition,[1],100%
same,Inhibition,[2],97%
same,Inhibition,[3],10%
Nc1nc(N)c2c(n1)CCC(c1ccccc1)C2 (centres undefined),Inhibition,[1],93%
same,Inhibition,[2],0%
same,Inhibition,[3],55%
COc1ccc(CNC2CCN(C)CC2)cc1-c1ccc(S(=O)(=O)NC2CCC2)s1.O=C(O)C(F)(F)F,Inhibition,[1],100%
same,Inhibition,[2],94%
same,Inhibition,[3],32%
Cc1cc2nc(-c3ccc(SCC(=O)Nc4ccc5c(c4)OCCO5)nc3)[nH]c2cc1C,Inhibition,[1],85%
same,Inhibition,[2],6%
same,Inhibition,[3],17%
O=C(NCCCCN1CCN(c2cccc3c2OCCO3)CC1)c1ccc(NC(=O)c2cc(Cl)cc(Cl)c2)cc1,Inhibition,[1],100%
same,Inhibition,[2],89%
same,Inhibition,[3],21%
COc1cc2c(cc1C=CC(=O)N1CCN(Cc3nc(O)c4c(C)c(C)sc4n3)CC1)OC(C)C2 (centres undefined),Inhibition,[1],82%
same,Inhibition,[2],87%
same,Inhibition,[3],0%
COc1cc(C(=O)N2CCN(C(C)C)CC2)ccc1CN(C)CCCCN1CCN(c2cccc(Cl)c2Cl)CC1.Cl,Inhibition,[1],100%
same,Inhibition,[2],98%
same,Inhibition,[3],79%
COc1ccc2nc3cc(Cl)ccc3c(N)c2c1.Cl,Inhibition,[1],100%
same,Inhibition,[2],100%
same,Inhibition,[3],100%
COc1ccc(CN2C(=S)N(Cc3ccccc3)C(=O)C2CC(=O)Nc2ccccc2)cc1OC (centres undefined),Inhibition,[1],96%
same,Inhibition,[2],73%
same,Inhibition,[3],6%
CCOC(=O)CNC(=O)N1CCN(C(=O)NCC(=O)OCC)CC1,Inhibition,[1],93%
same,Inhibition,[2],0%
same,Inhibition,[3],0%
COc1cc(NC(=O)c2c(-c3c(Cl)cccc3Cl)noc2C)c(OC)cc1Cl,Inhibition,[1],85%
same,Inhibition,[2],67%
same,Inhibition,[3],4%
O=C(/C=C/c1ccc(Cl)c(Cl)c1)N1CCC(NCc2c[nH]c3ccccc23)CC1,Inhibition,[1],94%
same,Inhibition,[2],4%
same,Inhibition,[3],36%
CCCN(CCC)C(=O)c1cc(C(=O)N[C@@H](Cc2ccccc2)[C@H](O)CNCc2cccc(OC)c2)cc(N2CCCCS2(=O)=O)c1,Inhibition,[1],97%
same,Inhibition,[2],99%
same,Inhibition,[3],0%
CCOc1ccc2nc3cc(NC(=O)c4ccco4)ccc3c(N)c2c1,Inhibition,[1],100%
same,Inhibition,[2],56%
same,Inhibition,[3],36%
CC(CCCC(=O)Nc1ccc(CC(C)NCCc2cccc(Cl)c2)cc1)NCCc1cccc(Cl)c1 (centres undefined),Inhibition,[1],100%
same,Inhibition,[2],14%
same,Inhibition,[3],98%
O=C(Cc1cccs1)NC(CCCN1CCC(Oc2cccc(Cl)c2)CC1)c1ccc(Cl)c(Cl)c1 (centres undefined),Inhibition,[1],86%
same,Inhibition,[2],70%
same,Inhibition,[3],39%
CS(=O)(=O)NCCCNCc1ccc(-c2ccc(-c3nc4cc(C(F)(F)F)ccc4[nH]3)s2)cc1.O=C(O)C(F)(F)F,Inhibition,[1],99%
same,Inhibition,[2],73%
same,Inhibition,[3],21%
COc1ccc(CCc2ccc(-c3c(C)[nH]c(C)c(Cl)c3=O)cc2)cc1,Inhibition,[1],98%
same,Inhibition,[2],97%
same,Inhibition,[3],0%
CC(=O)NC(c1cccs1)c1cc(Cl)c2cccnc2c1O (centres undefined),Inhibition,[1],94%
same,Inhibition,[2],93%
same,Inhibition,[3],65%
CCOC(=O)C1=C(C)N=c2sc(=Cc3cc(Cl)ccc3O)c(=O)n2C1c1ccc(OC)cc1 (centres undefined),Inhibition,[1],99%
same,Inhibition,[2],65%
same,Inhibition,[3],0%
COc1ccccc1C(C)NCC(=O)Nc1ccccc1Sc1ccccc1 (centres undefined),Inhibition,[1],89%
same,Inhibition,[2],7%
same,Inhibition,[3],0%
CN1CCN(c2cc3c(cc2Br)CCN3C(=O)Nc2ccc(-c3cnc4ccccc4c3)cc2)CC1,Inhibition,[1],99%
same,Inhibition,[2],79%
same,Inhibition,[3],100%
